HTR5A ag ctr = counter-screen for OPRM1-OPRD1 agonists: human HTR5A agonism; P47898; HTR5A agonist assay, luminescence, cell-based; activation, % at 9.3 µM; actives 0.61% (n = 340,000); in the data active means activation mostly above about 9.5%, no sharp cut-off; inactive means mostly below about 7.6%;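 further: 0% = cells with vehicle only and 100% = reference agonist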
Target sequence (P47898 whole entry, looked up): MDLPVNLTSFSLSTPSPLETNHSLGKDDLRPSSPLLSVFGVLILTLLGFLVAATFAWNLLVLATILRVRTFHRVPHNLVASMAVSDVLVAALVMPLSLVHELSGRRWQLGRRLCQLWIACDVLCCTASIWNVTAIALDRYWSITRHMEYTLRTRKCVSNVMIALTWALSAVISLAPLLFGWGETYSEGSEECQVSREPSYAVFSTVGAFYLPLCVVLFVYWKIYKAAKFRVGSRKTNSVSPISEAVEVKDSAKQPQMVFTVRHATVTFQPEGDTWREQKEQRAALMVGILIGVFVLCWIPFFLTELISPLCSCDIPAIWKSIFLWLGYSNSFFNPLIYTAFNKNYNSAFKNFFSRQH
MOR-DOR ag-1 = agonists of human mu-delta opioid receptor heterodimerization | P35372+P41143 | cells, OPRM1-OPRD1 heterodimerization, luminescence | activation, % at 9.3 µM | actives 0.3% (n = 340,000) | AID 504326;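 further: 0% = vehicle-treated cells and 100% = reference agonist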
HTR5A inv ag = inverse agonist of human HTR5A in OPRM1-OPRD1 counter-screen; P47898; HTR5A cell line, luminescence, inverse agonism; inhibition, % at 9.3 µM; actives 0.083% (n = 340,000); AID 504634; in the data active means inhibition mostly above about 23%, no sharp cut-off; inactive means mostly below about 18%;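 further: 0% = cells with DMSO and 100% = no-cell wells with DMSO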
OPRM1-OPRD1 inv = mu-delta opioid heterodimer inverse agonism; AID 504357; actives 0.21% (n = 340,000); P35372+P41143; inhibition, % at 9.3 µM; cell-based MOR-DOR heterodimer luminescence; in the data active means inhibition above about 22%, passing the limit was not always enough;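 further: 0% = cells with DMSO and 100% = wells without cells with DMSO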
MOR-DOR ag-2 = counter-screen for HTR5A agonists: OPRM1-OPRD1 heterodimerization agonism | shares compounds with HTR5A ag ctr | U2OS counter-screen cells, complementation luminescence, 3 h | activation, % at 9.3 µM | actives 13% (n = 800)
HTR5A ag conf = confirmation of human HTR5A agonists | actives 17% (n = 800) | activation, % at 9.3 µM | HTR5A agonist cell assay, luminescence | shares compounds with HTR5A ag ctr | AID 504915; in the data active means activation above about 17%;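 further: 0% = cells with vehicle only and 100% = full reference agonist response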
The depositor's hits bear a star; . = no result given; ! = not confirmed by another sample. Compounds with a hit are over-represented: about 1.1% of the library has one in this group of screens. Unless noted, no stated cut-off is given here; in the data, active means activation above about 18%; inactive means the rest.

SMILES	HTR5A ag ctr	MOR-DOR ag-1	HTR5A inv ag	OPRM1-OPRD1 inv	MOR-DOR ag-2	HTR5A ag conf
Cc1ccc2c(c1)C(=O)C(=O)N2CCCOc1ccccc1	3	-6	-21	31	.	.
OCCc1ccc(O)cc1	10	-3	-37	18	.	.
COc1cccc(CN2CCC(n3nccc3NC(=O)CCCc3ccccc3)CC2)c1O	3	-2	17	10	.	.
CCCCCCCCCCn1c2c(c(=N)c3c1CCC3)CCC2	35*	4	-51	-23	10	13
CCC(C)(C)C1CCC(NC(=O)N2CCN(c3ccccc3O)CC2)CC1 (stereo unspecified)	15*	4	-15	-30	6	0
COc1ccccc1-n1c(=S)[nH]c2c(sc(=S)n2-c2ccccc2)c1=O	-3	0	6	-1	.	.
Cc1cc(C)c(S(=O)(=O)N2CCN(C(=O)CCn3nc(C)c(C)c3C)CC2)c(C)c1	16*	0	-47	0	1	1
NNS(=O)(=O)c1ccc(Sc2ccccn2)c([N+](=O)[O-])c1	15*	-3	15	15	0	13
Cc1cc(C)c(C(=O)Nc2ccc(Br)c(C(F)(F)F)c2)c(C)c1	18*	8	-13	-46	0	0
CN(CCc1ccccc1)C(=O)c1ccc(NC(=O)Cc2ccc(NC(=O)C3CCCN(C(=O)C4CC4)C3)cc2)cc1 (stereo unspecified)	-2	-1	6	3	.	.
COc1ccc(-n2c(Cc3cccn3C)nnc2SCC(=O)Nc2cccc(OC)c2)cc1	-2	0	5	1	.	.
CN(CC(=O)Nc1ccc(Cl)c(C(F)(F)F)c1)C(=O)c1ccc2c(c1)NC(=O)CS2	16*	0	-24	2	-1	-1
Cc1c(CCOC(=O)C2C3CC4CC(C3)CC2C4)sc[n+]1CC(=O)c1ccc(Br)cc1 (stereo unspecified)	18*!	2	-42	-10	18	2
O=C(NN=C1CCCCCC1)c1cccs1	4	-2	15	12	.	.
O=C(c1cccs1)c1no[n+]([O-])c1C(=O)c1cccs1	3	0	-9	-2	.	.
CC(OC(=O)c1ccco1)C(=O)Nc1ccc(C(F)(F)F)cc1 (stereo unspecified)	20*	-1	-49	5	3	-4
O=C(c1ccc2c(=O)n(Cc3ccc(Cl)cc3)c(=S)[nH]c2c1)N1CCCC1	-2	5	-39	-25	.	.
CC(=O)N/C(=C\c1ccccc1)C(=O)OCc1cc(C)ccc1C	-1	2	2	-16	.	.
CCCNC(=O)c1ccccc1NC(=O)COc1cccc2c1OC(C)(C)C2	27*	-2	-67	9	10	0
CCNc1nc(NCC)nc(SCC(C)=O)n1	1	-1	6	4	.	.
COc1cc(/C=C2/CC/C(=C/c3ccc(O)c(OC)c3)C2=O)ccc1O	23*	10	14	-53	0	5
CCCc1nnc(NC(=O)c2c(O)c3c([nH]c2=O)CCCC3)s1	16*	-2	-43	10	4	1
COc1ccc(CNC(=O)c2cc(S(=O)(=O)N3CCCCC3)ccc2Cl)cc1OC	1	0	-2	0	.	.
CCCCN(C)C(=O)c1cc2cc3ccc(OC)cc3nc2s1	21*	1	-90	-3	0	-14
CC1(c2nnc(Cc3ccccc3)o2)CC(c2ccncc2)=NO1 (stereo unspecified)	5	-2	-9	10	.	.
SMILES	HTR5A ag ctr	MOR-DOR ag-1	HTR5A inv ag	OPRM1-OPRD1 inv	MOR-DOR ag-2	HTR5A ag conf
O=C(CCC(=O)NC1CCCCC1)N/N=C/c1ccncc1	-4	-1	11	7	.	.
CN(C)CCCN(C(=O)CCOc1ccccc1)c1nc2ccc(F)cc2s1	18*	-1	-52	7	3	-2
CC(C)c1c(C(=O)N/N=C/c2ccc(OCc3ccc(F)cc3)cc2)nnn1-c1nonc1N	15*	4	-8	-21	7	-1
CC(C)(C)NC(=O)NC(=O)COC(=O)COc1ccc2c(c1)CCC2	20*	6	-54	-36	10	4
COc1ccc(C(=O)Nc2cccnc2)cc1S(=O)(=O)N1CCOCC1	16*	0	-43	0	1	1
O=C(CSc1ccccc1)NCC1(N2CCCCC2)CCCCC1	17*	-1	-8	6	23*	6
COc1ccc(N2CCN(C(=O)COC(=O)COc3ccc(C#N)cc3)CC2)cc1	-2	-2	-4	12	.	.
COc1ccc(/C=N/NC(=O)CNS(=O)(=O)c2ccccc2)cc1	21*	-4	-52	14	-1	-2
O=C(NCCc1ccc(Cl)cc1)C1CCC(=O)N1Cc1ccc(F)cc1 (stereo unspecified)	17*	-2	-49	11	0	0
CCn1ccnc1CNCc1cn(-c2cc(C)ccc2C)nc1-c1ccccc1	-4	2	2	-12	.	.
COc1ccc(Cl)cc1N(CC(=O)NCCSc1ccccn1)S(=O)(=O)c1ccccc1	16*	1	-49	-8	1	18*
O=C(Cc1cccs1)NCc1cc(Cl)cc(Cl)c1	3	-3	-13	15	.	.
CC(NC(=O)c1ccco1)c1ccc(-n2ccnc2)cc1 (stereo unspecified)	-1	0	15	0	.	.
COc1cc(OC)cc(C(=O)OCC(=O)c2ccc(S(=O)(=O)N3CCCCC3)cc2)c1	7	-2	-17	6	.	.
CC(NCCCOc1cccc2ccccc12)c1ccccc1 (stereo unspecified)	15*	14	-58	-68	43*	2
O=C(ONC1=NCCCCC1)c1ccc(Cl)cc1	25*	14	-65	-72	4	0
O=C(COc1ccc(C(=S)N2CCC(Cc3ccccc3)CC2)cc1)N1CCOCC1	15*	-1	-43	4	5	3
O=C(CN1C(=O)CSc2ncccc21)NCCN1CCOCC1	16*	-1	-48	4	0	1
Cc1ccc(S(=O)(=O)N2CCCOC2CNC(=O)C(=O)NCCc2c[nH]c3ccccc23)cc1 (stereo unspecified)	30*	2	-91	-12	3	26*
CC(=O)Nc1ccc(NC(=O)CSc2ccc3nnc(CCNS(=O)(=O)c4ccc(C)cc4)n3n2)cc1	6	-1	26	6	.	.
Cc1cc(C(=O)COC(=O)c2ccc(O)cc2O)c(C)n1-c1ccc(OC(F)F)cc1	27*	8	-12	-50	1	25*
COc1ccc(NC(=O)CN(C)C(=O)C(Sc2ccccc2)c2ccccc2)cc1 (stereo unspecified)	0	-1	0	7	.	.
CC(=O)N1CCN(c2nnc(-c3ccc(C)cc3)c3ccccc23)CC1	1	-1	-2	6	.	.
COc1ccc(C)cc1N(CC(=O)NCCN1CCOCC1)S(=O)(=O)c1ccccc1	1	0	-16	3	.	.
Cc1cccc(-c2cc(C(=O)Nc3cccnc3)c3ccccc3n2)c1	0	5	-12	-37	.	.
Cn1ccnc1SCC(=O)c1ccc2ccccc2c1	4	-1	-17	6	.	.

Compound activity: PubChem, The Scripps Research Institute Molecular Screening Center
